TDP1 block = blocks human tyrosyl-DNA phosphodiesterase 1; AID 485290; Q9NUW8; 350,000 compounds, 0.28% hits; Potency, µM (series often up to 130 µM), for inactives: at the highest dose activity change, negative = inhibition, hits mostly inhibitors; recombinant TDP1, AlphaScreen DNA substrate cleavage; also: potency is read from the fitted curve at half-maximal effect; nearly all actives have a fitted effect of over 40% in size
Target sequence (Q9NUW8 whole entry, looked up): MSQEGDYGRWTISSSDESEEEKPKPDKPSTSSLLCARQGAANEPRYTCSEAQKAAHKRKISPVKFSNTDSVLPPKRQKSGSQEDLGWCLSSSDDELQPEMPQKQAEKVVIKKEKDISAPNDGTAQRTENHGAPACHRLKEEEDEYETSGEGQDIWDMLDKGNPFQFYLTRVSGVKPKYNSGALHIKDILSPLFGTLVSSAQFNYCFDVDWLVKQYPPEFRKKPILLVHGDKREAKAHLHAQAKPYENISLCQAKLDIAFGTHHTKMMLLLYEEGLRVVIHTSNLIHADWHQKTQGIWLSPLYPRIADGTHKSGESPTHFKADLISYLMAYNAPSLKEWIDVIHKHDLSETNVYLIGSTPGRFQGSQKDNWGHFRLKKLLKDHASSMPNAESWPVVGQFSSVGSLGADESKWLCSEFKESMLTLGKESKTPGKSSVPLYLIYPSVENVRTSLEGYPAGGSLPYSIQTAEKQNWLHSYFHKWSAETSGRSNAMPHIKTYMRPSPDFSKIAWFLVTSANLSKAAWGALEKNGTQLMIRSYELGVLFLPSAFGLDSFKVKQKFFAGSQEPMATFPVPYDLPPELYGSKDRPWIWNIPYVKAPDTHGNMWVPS
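Steps: enzyme plus compound, 15 min RT; add biotin/phosphotyrosine-FITC oligonucleotide (15 nM final), react 5 min; add donor/acceptor beads (10 ug/ml final), 10 min; read AlphaScreen. Tdp1 at 1 nM final.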
TDP1 cell CPT = growth inhibition of DT40 Tdp1-/-;hTDP1 cells with camptothecin (screen for TDP1 inhibitors) | chicken DT40 Tdp1-/-;hTDP1 cells + 20 nM CPT, ATP luminescence, 48 h | Potency, µM (top dose mostly 46.2 µM), for the others: at the highest dose activity change, negative = growth inhibition, most hits filed as inhibitors | 420,000 compounds, 12% hits | AID 686979; also: potency is read from the fitted curve at half-maximal effect; nearly all actives have a fitted effect of over 55% in size
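Cell growth measured by CellTiter-Glo luminescence after a minimum 48 h, 37 C compound exposure with 20 nM CPT in Tdp1-knockout DT40 cells stably expressing hTDP1, seeded 400/well; qHTS titration format.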
DT40 TDP1 no CPT = qHTS for Inhibitors of human tyrosyl-DNA phosphodiesterase 1 (TDP1): qHTS in cells in absence of CPT. DT40 Tdp1-/- hTDP1 cells, no CPT, ATP luminescence, 48 h. Potency, µM (titrated, usually from 46.2 µM), without a hit: at the highest dose activity change, negative = growth inhibition, hits mostly inhibitors. 420,000 compounds, 15% hits. AID 686978, 2013; also: potency is read from the fitted curve at half-maximal effect; nearly all actives have a fitted effect of over 55% in size
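Luminescent ATP content (CellTiter-Glo) served as the growth readout. Knockout chicken DT40 cells expressing human TDP1 were exposed to compounds without camptothecin for a minimum 48 hr at 37 °C.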
Giardia kill = Giardia lamblia killing; 340,000 compounds, 0.15% hits; AID 540267; activity change, % at 7.66 µM, hits read low; Giardia lamblia trophozoite viability; in the data active = activity change below about -80%; inconclusive = between about -30% and that limit;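 also: parasites exposed to compound for two days anaerobically before the ATP read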
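Killing of trophozoites was scored by loss of ATP luminescence after a 48 hrs anaerobic exposure to compounds at 37 deg C, using 100 cells per well.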
ELG1 repair inh = inhibitors of ELG1-dependent DNA repair in HEK293T cells | HEK293T ELG1-luciferase reporter, luminescence, 16 h; DNA damage induced by 5-fluorouridine | Potency, µM (top dose mostly 46.1 µM), inactives show top-dose activity change, negative = inhibition, actives largely listed as inhibitors | 330,000 compounds, 2.3% hits; also: potency is read from the fitted curve at half-maximal effect; nearly all actives have a fitted effect of over 55% in size
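Luminescence from the luciferase reporter, measured 30 min after ONE-Glo reagent at room temperature, was the read-out. Beforehand, 2,000 cells per well were exposed for 16 hr at 37 °C to 5-fluorouridine together with compound or vehicle.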
IL1B secr inh = blocks inflammasome-driven IL-1 beta release; THP-1 LPS/ATP IL-1B secretion, AlphaLISA, 16 h; stronger effect = lower value; activity change, % at 57.5 µM; 360,000 compounds, 4.7% hits; in the data active = activity change below about -50%; inconclusive = mostly about -30% to -49%
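Secreted IL-1B measured by AlphaLISA bead assay after 16 h compound exposure of THP-1 cells; compounds (final up to 57.5 uM) added 1 h before LPS (250 ng/mL) and ATP (1.25 mM) stimulation; lower signal means less secretion.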
* hit, by the source's call; i = inactive; u = inconclusive; x = no result given; [ ] = another dose, or the depositor's remark. The list is not random: actives were taken first. Their share in the collection is about 19%. Unless noted, calls follow the shape of the dose curve; as a rule, active = well fitted curve in the direction sought with a large enough effect; inconclusive = small, poorly fitted or top-dose-only effect, or another doubt; inactive = no such curve, though single readings can be large; an effect the other way counts as inactive or inconclusive. % is scaled to controls: 0 for no effect and ±100 for the full control effect.

SMILES | TDP1 block | TDP1 cell CPT | DT40 TDP1 no CPT | Giardia kill | ELG1 repair inh | IL1B secr inh
CCCCCc1nnc(NC(=O)Cc2cccs2)s1 | 35.5µM* | -19.9% | -24.1% | -8.8 | -0.7% | 14.8
COc1ccc(CN(Cc2ccccc2)C(=O)CN2CCN(C)CC2)cc1COc1ccc(NC(C)=O)cc1 | -8.3% | u | 17.8µM* | -1.4 | x | x
CN(C(=O)CSc1cn(CC(=O)N2CCCCCC2)c2ccccc12)c1ccccc1 | -5.1% | u | 18.4µM* | x | x | x
CCOC(=O)C1=c2s/c(=C\c3cccnc3)c(=O)n2C(N)=C(C(=O)OC)C1c1cccnc1 (stereo not drawn) | 6.8% | 23.1µM* | 14.6µM* | 32.5 | u | 11.1
CCN(CC(=O)Nc1c(F)cccc1F)C(=O)C1CC1C (stereo not drawn) | -0.4% | 3.9% | -25.8% | -11.2 | 9.7% | -7.6
COc1ccc(-c2noc(CNC(=O)c3cc(OC)c(OC)c(OC)c3)n2)cc1 | -2.3% | -0.1% | -4.8% | x | x | x
COc1ccc(NC(=O)CSc2nc3ccc(Nc4nc(N5CCOCC5)nc(N5CCOCC5)n4)cc3s2)cc1 | 0.5% | 11.6µM* | 6.51µM* | -12.5 | 2.31µM* | -9.6
Cc1[nH]n(-c2ccc(F)cc2)c(=O)c1C=Nc1ccc(S(=O)(=O)N(C)C)cc1 | 2.6% | 6.6% | -26.9% | -11.8 | u | 14.1
C[C@H](CO)N1C[C@H](C)[C@@H](CN(C)Cc2ccc(Cl)c(Cl)c2)Oc2c(NC(=O)Cc3ccccc3)cccc2C1=O | 2.8% | u | 14.6µM* | -1.4 | -2.1% | u
CCc1cc(=O)oc2c(C)c3c(cc12)CN(CCc1ccccc1)CO3 | 6.1% | u | u | x | x | x
Cc1cc(N2C(=O)C(O)=C(C(=O)c3ccc(C)o3)C2c2cccc(Oc3ccccc3)c2)no1 (stereo not drawn) | 7.6% | u | 23.1µM* | 3.4 | 3.9% | 5.4
CC1=NOC2(C1)N(C)c1ccccc1C2(C)C (stereo not drawn) | -2.1% | -4.8% | -2.2% | 1.0 | -9.6% | -0.5
Cc1cc(C)cc(O)c1 | 11.6% | x | x | x | x | x
COc1ccc(/C=N/N2CCN(c3ccc(Cl)cc3)CC2)cc1 | x | 12.0% | -2.1% | 13.3 | -6.1% | 1.5
N#CCCn1cnc2c1NC=NC2Cl (stereo not drawn) | 3.1% | x | x | x | x | x
Cc1ccc(CN2CC(C(=O)N3CC(C)CC(C)C3)CC2=O)cc1 (stereo not drawn) | x | -1.9% | -15.2% | 11.7 | 3.0% | 6.7
COc1ccc(-c2nc3scc(CCNS(=O)(=O)c4ccc(Oc5ccccc5)cc4)n3n2)cc1 | 7.8% | -13.3% | u | x | x | x
COc1ccc(-c2cn[nH]c2N)cc1OC | 9.8% | -28.3% | -3.0% | 0.5 | -0.8% | -4.3
CCOC(=O)c1ccccc1NC(=O)CSc1ccc(-c2ccccn2)nn1 | 1.8% | 3.66µM* | u | 2.9 | 2.4% | 149.2
Cc1ccc(C(=O)N(C)c2nnc(-c3ccncc3)s2)cc1 | -2.5% | -5.3% | -22.7% | -3.6 | u | -3.7
COc1cc2ncnc(NCc3ccccc3Cl)c2cc1OC | 5.4% | 20.6µM* | 13µM* | 5.1 | u | -8.8
C[C@H](CO)N1C[C@H](C)[C@@H](CN(C)Cc2ccc(C(=O)O)cc2)Oc2c(NS(=O)(=O)c3ccccc3)cccc2C1=O | 0.7% | 2.0% | -10.7% | 7.4 | u | -2.0
O=C(Nc1ccc2nc(N3CCOCC3)sc2c1)c1ccccc1 | 2.0% | -19.1% | 0.0% | -4.1 | -1.8% | 31.9
C[C@H]1CN([C@@H](C)CO)C(=O)c2cccc(NC(=O)C3CC3)c2O[C@H]1CN(C)C(=O)Nc1ccc2c(c1)OCO2 | 0.1% | -4.3% | -15.5% | 16.2 | u | -8.8
CCN(CC)c1ncnc2c1ncn2[C@H]1CN(Cc2ccc(OC)cc2)C[C@@H](CO)O1 | x | u | u | x | x | -24.0
SMILES | TDP1 block | TDP1 cell CPT | DT40 TDP1 no CPT | Giardia kill | ELG1 repair inh | IL1B secr inh
O=C(NNc1ncc(C(F)(F)F)cc1Cl)c1c(Cl)cccc1Cl | 13.3% | 4.11µM* | 4.11µM* | 6.9 | 15.5% | 19.4
C=CCNC(=S)N/N=C/c1ccc(C(F)(F)F)cc1 | 5.9% | u | u | -14.8 | 4.61µM* | -55.6*
O=C1c2ccccc2C(=O)C1Cc1cccc2ccccc12 | -0.7% | 14.1µM* | -26.6% | -2.7 | -5.1% | 14.7
Cc1cc(C)nc(SCCCNCc2ccc(Br)cc2)n1 | x | u | 20.6µM* | -24.2 | u | -3.7
CCC(CC)c1nn2c(=O)cc(COc3ccc(NC(=O)c4ccc(Cl)cc4)cc3)nc2s1 | 3.8% | 0.2% | 2.5% | x | x | x
Cc1ccc(-n2c(SCCC(C)C)nc3sc4c(c3c2=O)CC(C)(C)OC4)cc1 | x | -28.0% | -9.4% | x | x | x
Cc1ccc(NC(=O)C(c2ccccc2)N2CCN(CC(=O)N3CCOCC3)CC2)cc1Cl (stereo not drawn) | 28.2µM* | -0.9% | -13.5% | -13.9 | 24.5% | -29.0
Cc1cc(C)c2sc(NC(=O)C3=COCCO3)nc2c1 | 6.5% | -11.0% | -14.9% | -3.2 | u | -58.3*
Cc1cc(C)nc(Nc2cccc(Cl)c2)n1 | x | -5.5% | -5.9% | -17.9 | 28.1% | -3.9
CCC1=C2CC[C@H]3C(=O)N(c4ccccc4)C(=O)[C@H]3[C@H]2[C@@]2(C)C(=O)N(CC(=O)OC)C(=O)N2C1=O | 2.7% | x | x | x | x | x
COc1cccc(NC(=O)Nc2cc(C(=O)O)ccc2N2CC3CC(C2)c2cccc(=O)n2C3)c1 (stereo not drawn) | 6.5% | 12.6% | 15.5% | 4.0 | -0.9% | 25.7
Cc1nc(N2CCC(C)CC2)c2c(C)c(C(=O)Nc3ccccc3C(F)(F)F)sc2n1 | -5.5% | u | u | -27.5 | 14.6µM* | -4.3
Cc1cc(C)c(C)c(C(=O)c2ccccc2C(=O)O)c1C | 0.0% | 3.66µM* | 3.26µM* | -7.8 | 2.0% | 33.6
CCc1ccccc1Nc1nc2ccccc2n1CC | -2.7% | -11.0% | u | -9.1 | 17.3% | 4.6
CCc1ccccc1NC(=O)CSc1nnc2ccc3ccccc3n12 | -4.7% | u | u | x | x | x
CCc1cccc(N2C(=O)CS(=O)(=O)C23C(=O)N(Cc2ccc(F)cc2)c2ccc(C)cc23)c1 (stereo not drawn) | 7.4% | u | 23.1µM* | x | x | x
CC(=O)c1ccc(NC(=O)Cn2nc(C)cc2C)cc1 | 4.1% | 6.0% | 4.3% | -10.9 | 0.5% | -5.2
C#Cc1ccc(CN2CCN(CCCc3ccccc3)C(CCO)C2)cc1 (stereo not drawn) | x | -14.5% | u | -7.1 | u | -55.0*
Oc1ccc(/C=N/Nc2cc(N3CCCC3)nc(N3CCCC3)n2)cc1O | 5.7% | 18.4µM* | 20.6µM* | 8.8 | -10.3% | 37.2
